# According to ChEMBL document CHEMBL3988442, “University of Dundee, Small-Polar-MMV Screening Library” (2021):
# About 13,000 (27%) of roughly 48,000 compounds showed an effect of 50% or more. This is one part of the list.
# Test system: Wolbachia pipientis
# Experiment: Anti-Wolbachia Cell-Based Screen
# Type: functional
# Set-up: scale not given: in the data most compounds retested in dose-response had high values
# Conditions: 5 µM
row,Compound,Percent Effect [%]
1,CN(C)S(=O)(=O)N1CCCC(c2cccc(Cc3ccc(Cl)cc3)n2)C1 (centres undefined),74.08
2,Cc1ccc(S(=O)(=O)N2CC[C@@H]3C[C@H](NC(=O)c4n[nH]cc4Cl)[C@@H]32)cc1,97.43
3,Cc1cnn(CCC(=O)N2CCN(c3nc(C)cs3)CC2)c1,-7.951
4,O=C(NCCN1CCCC1)Nc1cc(C(=O)N2CCOCC2)ccc1Cl,-2.741
5,COc1cccc(CNC(=O)c2ccccc2-n2cnc(CN)c2)c1,113.9
6,COc1ccc(-c2cc(CN)ccc2F)c(OC)c1OC,2.502
7,Cc1cc(CN2CCC=C(CN(C)C(=O)c3ccco3)C2)no1,-5.355
8,CS(=O)(=O)N1CCCC12CCCN(C(=O)c1ccnnc1)C2 (centres undefined),0.7841
9,COCc1cc(CNC(=O)c2c(O)cccc2O)n[nH]1,12.71
10,Cc1ccc(CN2CCCC(c3cncc(C)n3)C2)cn1 (centres undefined),118.4
11,Cc1ccc(CN2CCc3ncnc(C4CC4)c3CC2)s1.O=C(O)C(F)(F)F,-13.47
12,NC(=O)CN1CCN(S(=O)(=O)N2CCCC2c2ccco2)CC1 (centres undefined),-1.711
13,CCCN1CCN(C(=O)c2cccc3cccnc23)[C@H]2CS(=O)(=O)C[C@H]21,-6.939
14,CC(=O)N(Cc1noc(C)n1)C1CCN(Cc2ccncc2Cl)C1 (centres undefined),6.525
15,COCC(=O)N1CCCC2(CCN(c3cncnc3)C2=O)C1 (centres undefined),-8.381
16,CN1CCN(CCCNC(=O)c2cc(Cl)c3c(c2)OCO3)CC1,11.84
17,Cc1c(-c2cccs2)nn2c(O)c3c(nc12)CN(C(=O)C1CC1)C3,98.04
18,Oc1cccc(CN2CCN(C3CCc4ccccc4C3)CC2)c1 (centres undefined),111.6
19,COc1ccccc1S(=O)(=O)N1CCN(C)[C@@H]2CS(=O)(=O)C[C@@H]21,-4.767
20,Cc1noc([C@@]23CCO[C@@H]2CCN(C(=O)c2c(C)noc2C)C3)n1,-5.968
21,CC(C)(CNC(=O)Nc1cccc(-c2cccs2)c1)C(N)=O,3.927
22,CCCc1ccc(CN2CCN(c3ncccn3)[C@@H]3CS(=O)(=O)C[C@@H]32)o1,-1.361
23,CCOC1CC2(CCN(C(=O)COC)CC2)c2cc(C)ccc21 (centres undefined),10.7

row,Compound,Percent Effect [%]
1,CC(=O)N(C)c1nc(CN2CCCC2Cn2cncn2)cs1 (centres undefined),102
2,COCCN1CCC(c2nc3ccc(NC4CCC4)cn3n2)CC1.O=C(O)C(F)(F)F,99.27
3,O=C1CCOCCN1Cc1ccc(Cl)c(F)c1,-26.47
4,O=C(O)C(F)(F)F.c1csc(CN2CCCn3cnc(COCC4CC4)c3C2)c1,-4.67
5,CN(C)Cc1ccnc(C2CN(Cc3nccs3)CCO2)n1 (centres undefined),100.5
6,CCn1cc(CN2CCCN(C(=O)C3(C)CCOCC3)CC2)cn1,8.44
7,COc1cc2c(cc1CNC(=O)C(C)n1ccnc1C(C)C)CCC2 (centres undefined),-11.78
8,CCc1csc(C2CCCN(C(=O)C3=NN(CC)C(=O)CC3)C2)n1 (centres undefined),7.447
9,Cc1nc(CN2C(=O)CC[C@@H]3[C@H]2CCN3C(=O)c2ccccn2)cs1.O=C(O)C(F)(F)F,-0.4991
10,CCOCC1CN(S(=O)(=O)C2CC2)Cc2nn(C)cc21 (centres undefined),-10.65
11,COc1ccc(Br)c(C(=O)NCC2CCN(C(=O)c3ccoc3)CC2)c1,-6.269
12,CCN(C)S(=O)(=O)N1CCCC(c2nc(-c3ccccc3)c[nH]2)C1 (centres undefined),-1.843
13,COc1nc2ccn(CCc3cc(O)nc(C)n3)c(=O)c2cc1C#N,-7.353
14,Cc1ccc(CN(C)Cc2nc3ccc(F)cc3[nH]2)cn1,92.16
15,Cc1cnn(CC2CCCN2c2ncnc3ccccc23)c1 (centres undefined),-22.63
16,COCCn1ccc2c(C(=O)Nc3nc4c(s3)CCC4)cccc21,149.9
17,CCc1nc(C)c(CNC(=O)CCCN2CCCCC2)s1,-7.179
18,CN1CCC(c2n[nH]c(=O)n2CC2CCCCC2)CC1,16.1
19,CC(C)(C)CC(=O)NCC(=O)NS(=O)(=O)c1cccnc1,-1.885
20,Cc1cnn(CCNCc2nnc(-c3ccccc3)o2)c1,127.3
21,CCCC(C)NC1CCN(c2ccc(-n3ccnc3C)cc2)CC1 (centres undefined),-8.3
22,N#Cc1nccnc1N1CCC(COCc2ccccc2)C1 (centres undefined),-0.4127
23,COc1cc(N2CCC3(CCCN3Cc3cnn(C)c3)CC2)ncn1.O=C(O)C(F)(F)F,0.3231

row,Compound,Percent Effect [%]
1,COc1ccc(CC(=O)N2CCc3nc(C(=O)N(C)C)sc3CC2)cc1,-11.26
2,CC(C)(C)OC(=O)N1CSC[C@@H]1C(=O)NCc1ccc(C#N)cc1,-6.965
3,CCOc1ccc(Oc2cc(CN)ccn2)cc1,101.1
4,CC1CS(=O)(=O)CCN1Cc1ccccc1OCC(F)(F)F (centres undefined),-0.5987
5,NC(=O)C1CCN(S(=O)(=O)c2cnn(-c3ccccc3)c2)CC1,-7.83
6,Cc1cnn(C2CN(Cc3nnc(C4CC4)o3)C2)c1,1.311
7,CC(=O)N(C)c1nc(Cn2nnnc2C(C)C)cs1,102.4
8,CCSc1ncc(-c2cc(C3CC3)nc(N)c2C#N)cn1,99.54
9,CN(CC(N)=O)C(=O)c1cn(-c2ccc(Br)cc2)cn1,8.695
10,Cc1nc2c(c(N(C)C)n1)CCN(C(=O)c1ccc(N)nc1)C2,84.83
11,CN1C(=O)C(c2cccnc2)CC12CCN(CCO)CC2 (centres undefined),110.9
12,N#Cc1ccc(CN2CCN(C(=O)CCn3cncn3)CC2)cc1,-1.452
13,Cc1oncc1C(=O)N1CCC2(CCN(Cc3cccnc3)C2=O)C1.O=C(O)C(F)(F)F (centres undefined),107.4
14,CSCC(C)CNC(=O)N1CCSC(C)(C)C1 (centres undefined),-11.84
15,CCOc1nnc(CN2CCOC(CNc3cccnn3)C2)s1 (centres undefined),-8.583
16,COCCOc1ccccc1C(=O)Nc1c(C)cnn1CC1CC1,0.1744
17,O=C(NCCNc1ccc(C(F)(F)F)cn1)c1ccoc1,28.2
18,CC(C)CNC(=O)CNC(=O)NCC(O)c1ccc2ccccc2c1 (centres undefined),1.707
19,CS(=O)(=O)CCC(=O)N(Cc1c(F)cccc1F)C1CCCC1,-8.645
20,Cc1cc(C(=O)N2C[C@H](CO)C[C@H](CN3CCOCC3)C2)nc(C)n1,-11.42
21,O=C(O)C(F)(F)F.O=C([C@H]1COC[C@H]2CN(C3CCOCC3)C[C@H]21)N1CCC(F)CC1,-1.372
22,O=C(Nc1cnccn1)[C@H]1COC[C@H]2CN(c3ncc(F)cn3)C[C@H]21,-11.52
23,CCc1ccc(NC(=O)N2C[C@H]3C[C@H](C(=O)NC4CCC4)[C@@H](C2)O3)cc1,117.1
